Data: the supplement of paper PMC11732987, “Enantioselective OTUD7B fragment discovery through chemoproteomics screening and high-throughput optimisation” (Communications Chemistry, 2025)

Key:
Assay in all cases: log2 ratio of Biotin-Ahx-Ub-VS probe labelling (fragment/DMSO); higher = less target engagement (more negative = stronger competition), active = hit call of the paper (q ≤ 0.05, log2 ratio ≤ -1)
Details in all cases: compound concentration: 200 uM; treatment time: 3 h
USP34 = USP34 (UniProt Q70CQ2)
Method in brief: (§1)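 Labelled DUBs from HEK293T lysate were NeutrAvidin-enriched, digested with LysC and trypsin, and run by diaPASEF LC-MS/MS. Before that, each 495 µg sample in Tris/CHAPS/IGEPAL buffer with protease inhibitors was treated in triplicate with fragment at 200 µM or vehicle for 3 h, then with Biotin-Ahx-Ub-VS at 0.5 µM final for 1 h. Values are average log2 ratios of fragment over vehicle by unpaired t-test, based on global-median-normalised Spectronaut label-free quantities from proteins with ≥2 unique peptides.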

USP36 = molecular target: T1, USP36 (UniProt Q9P275)
T1 sequence (whole entry): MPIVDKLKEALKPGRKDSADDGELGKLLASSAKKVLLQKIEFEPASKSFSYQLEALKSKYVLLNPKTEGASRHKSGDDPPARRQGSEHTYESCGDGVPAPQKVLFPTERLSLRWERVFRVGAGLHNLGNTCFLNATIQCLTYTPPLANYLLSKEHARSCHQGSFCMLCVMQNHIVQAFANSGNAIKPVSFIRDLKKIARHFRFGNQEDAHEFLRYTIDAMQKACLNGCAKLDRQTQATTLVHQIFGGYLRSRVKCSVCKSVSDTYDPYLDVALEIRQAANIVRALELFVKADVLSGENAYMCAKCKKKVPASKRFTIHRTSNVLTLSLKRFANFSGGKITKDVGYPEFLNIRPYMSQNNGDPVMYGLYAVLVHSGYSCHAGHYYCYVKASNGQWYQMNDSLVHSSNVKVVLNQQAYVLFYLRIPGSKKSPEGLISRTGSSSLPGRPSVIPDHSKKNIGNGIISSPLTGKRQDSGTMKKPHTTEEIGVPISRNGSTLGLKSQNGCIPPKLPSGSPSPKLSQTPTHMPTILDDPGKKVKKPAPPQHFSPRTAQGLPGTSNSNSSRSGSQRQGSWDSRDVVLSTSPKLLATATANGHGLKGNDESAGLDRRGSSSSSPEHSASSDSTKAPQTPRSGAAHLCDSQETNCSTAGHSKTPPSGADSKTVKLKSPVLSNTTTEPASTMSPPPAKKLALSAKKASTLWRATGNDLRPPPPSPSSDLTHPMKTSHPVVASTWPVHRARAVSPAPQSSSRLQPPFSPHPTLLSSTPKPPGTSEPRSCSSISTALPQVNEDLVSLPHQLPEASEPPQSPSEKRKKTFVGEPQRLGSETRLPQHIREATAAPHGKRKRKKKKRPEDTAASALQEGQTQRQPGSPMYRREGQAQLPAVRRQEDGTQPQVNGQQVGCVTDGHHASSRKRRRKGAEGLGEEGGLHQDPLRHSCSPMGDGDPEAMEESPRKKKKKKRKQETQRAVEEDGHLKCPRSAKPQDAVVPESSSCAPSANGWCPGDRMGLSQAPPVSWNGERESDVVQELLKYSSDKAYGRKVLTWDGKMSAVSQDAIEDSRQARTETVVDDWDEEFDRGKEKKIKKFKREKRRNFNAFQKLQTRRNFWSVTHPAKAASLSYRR
Method in brief: as §1

USP38 = molecular target: T2, USP38 (UniProt Q8NB14)
T2 sequence (whole entry): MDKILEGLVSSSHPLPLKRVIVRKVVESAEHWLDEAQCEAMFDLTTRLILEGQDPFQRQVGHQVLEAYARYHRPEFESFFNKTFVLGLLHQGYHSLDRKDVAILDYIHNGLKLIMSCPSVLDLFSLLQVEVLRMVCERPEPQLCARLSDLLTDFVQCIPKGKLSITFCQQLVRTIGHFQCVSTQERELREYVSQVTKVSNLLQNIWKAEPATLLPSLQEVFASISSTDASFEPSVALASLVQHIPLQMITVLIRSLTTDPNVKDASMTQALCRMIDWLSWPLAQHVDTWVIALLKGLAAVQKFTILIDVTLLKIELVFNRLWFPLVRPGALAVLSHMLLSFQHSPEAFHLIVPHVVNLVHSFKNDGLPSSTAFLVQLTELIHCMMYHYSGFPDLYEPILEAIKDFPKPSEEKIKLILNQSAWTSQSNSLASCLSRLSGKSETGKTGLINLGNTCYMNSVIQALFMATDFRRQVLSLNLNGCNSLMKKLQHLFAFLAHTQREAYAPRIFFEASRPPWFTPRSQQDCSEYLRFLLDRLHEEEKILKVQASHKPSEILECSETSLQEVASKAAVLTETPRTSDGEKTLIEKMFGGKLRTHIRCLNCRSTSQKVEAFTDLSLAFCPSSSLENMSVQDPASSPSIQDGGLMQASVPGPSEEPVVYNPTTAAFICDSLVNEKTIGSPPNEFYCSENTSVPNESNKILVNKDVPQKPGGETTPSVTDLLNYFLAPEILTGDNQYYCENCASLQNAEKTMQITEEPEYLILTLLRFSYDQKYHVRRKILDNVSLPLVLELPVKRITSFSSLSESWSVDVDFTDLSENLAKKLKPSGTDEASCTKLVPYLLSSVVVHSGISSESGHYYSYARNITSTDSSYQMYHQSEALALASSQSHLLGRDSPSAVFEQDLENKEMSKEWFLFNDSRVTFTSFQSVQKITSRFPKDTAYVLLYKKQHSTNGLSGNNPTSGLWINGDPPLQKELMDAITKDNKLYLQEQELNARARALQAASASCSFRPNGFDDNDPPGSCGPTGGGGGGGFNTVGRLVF
Method in brief: as §1

USP39 = molecular target: T3, USP39 (UniProt Q53GS9)
T3 sequence (whole entry): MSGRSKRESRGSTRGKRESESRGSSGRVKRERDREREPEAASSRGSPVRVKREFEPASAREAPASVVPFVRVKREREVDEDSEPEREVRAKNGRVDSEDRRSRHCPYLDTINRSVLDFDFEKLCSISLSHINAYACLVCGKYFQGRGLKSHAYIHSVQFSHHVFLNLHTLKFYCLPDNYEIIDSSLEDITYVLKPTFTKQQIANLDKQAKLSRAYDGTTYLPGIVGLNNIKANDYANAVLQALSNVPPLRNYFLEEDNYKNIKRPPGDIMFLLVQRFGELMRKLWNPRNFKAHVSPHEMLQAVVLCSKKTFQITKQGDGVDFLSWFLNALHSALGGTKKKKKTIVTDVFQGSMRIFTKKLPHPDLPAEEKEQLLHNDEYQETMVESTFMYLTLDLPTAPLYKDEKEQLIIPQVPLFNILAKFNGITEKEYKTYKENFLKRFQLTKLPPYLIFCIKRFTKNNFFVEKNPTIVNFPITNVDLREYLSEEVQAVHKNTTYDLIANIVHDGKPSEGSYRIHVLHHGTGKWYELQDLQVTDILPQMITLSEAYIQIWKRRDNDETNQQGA
Method in brief: as §1

USP4 = molecular target: T4, USP4 (UniProt Q13107)
T4 sequence (whole entry): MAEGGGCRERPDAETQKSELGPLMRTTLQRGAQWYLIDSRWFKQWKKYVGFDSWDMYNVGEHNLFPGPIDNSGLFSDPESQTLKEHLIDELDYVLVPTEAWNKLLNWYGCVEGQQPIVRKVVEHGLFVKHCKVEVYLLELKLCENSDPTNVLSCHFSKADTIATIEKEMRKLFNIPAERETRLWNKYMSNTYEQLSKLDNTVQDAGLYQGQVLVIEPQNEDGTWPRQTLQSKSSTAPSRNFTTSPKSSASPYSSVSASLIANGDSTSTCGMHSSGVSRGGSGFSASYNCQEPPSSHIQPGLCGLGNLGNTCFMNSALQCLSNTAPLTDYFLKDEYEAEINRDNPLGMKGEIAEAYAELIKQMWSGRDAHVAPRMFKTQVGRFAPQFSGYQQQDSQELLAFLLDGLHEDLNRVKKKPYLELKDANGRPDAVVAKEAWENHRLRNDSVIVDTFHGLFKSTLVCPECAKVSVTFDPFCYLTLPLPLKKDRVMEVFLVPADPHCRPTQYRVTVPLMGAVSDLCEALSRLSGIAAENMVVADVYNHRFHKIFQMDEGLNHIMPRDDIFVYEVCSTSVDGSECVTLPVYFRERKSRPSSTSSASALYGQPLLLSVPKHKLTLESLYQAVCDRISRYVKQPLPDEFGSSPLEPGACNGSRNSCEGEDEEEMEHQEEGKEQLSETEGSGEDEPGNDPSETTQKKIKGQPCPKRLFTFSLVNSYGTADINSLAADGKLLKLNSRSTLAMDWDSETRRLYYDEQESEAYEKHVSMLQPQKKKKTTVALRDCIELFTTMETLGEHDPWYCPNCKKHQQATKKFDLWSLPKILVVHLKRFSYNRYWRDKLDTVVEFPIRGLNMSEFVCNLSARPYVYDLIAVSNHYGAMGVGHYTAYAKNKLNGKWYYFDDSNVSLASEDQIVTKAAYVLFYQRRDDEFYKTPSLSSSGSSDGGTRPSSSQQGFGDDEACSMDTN
Method in brief: as §1

Measured: log2 ratio of Biotin-Ahx-Ub-VS probe labelling

Sequence of USP34 (Q70CQ2 whole entry, the tested form may be a part): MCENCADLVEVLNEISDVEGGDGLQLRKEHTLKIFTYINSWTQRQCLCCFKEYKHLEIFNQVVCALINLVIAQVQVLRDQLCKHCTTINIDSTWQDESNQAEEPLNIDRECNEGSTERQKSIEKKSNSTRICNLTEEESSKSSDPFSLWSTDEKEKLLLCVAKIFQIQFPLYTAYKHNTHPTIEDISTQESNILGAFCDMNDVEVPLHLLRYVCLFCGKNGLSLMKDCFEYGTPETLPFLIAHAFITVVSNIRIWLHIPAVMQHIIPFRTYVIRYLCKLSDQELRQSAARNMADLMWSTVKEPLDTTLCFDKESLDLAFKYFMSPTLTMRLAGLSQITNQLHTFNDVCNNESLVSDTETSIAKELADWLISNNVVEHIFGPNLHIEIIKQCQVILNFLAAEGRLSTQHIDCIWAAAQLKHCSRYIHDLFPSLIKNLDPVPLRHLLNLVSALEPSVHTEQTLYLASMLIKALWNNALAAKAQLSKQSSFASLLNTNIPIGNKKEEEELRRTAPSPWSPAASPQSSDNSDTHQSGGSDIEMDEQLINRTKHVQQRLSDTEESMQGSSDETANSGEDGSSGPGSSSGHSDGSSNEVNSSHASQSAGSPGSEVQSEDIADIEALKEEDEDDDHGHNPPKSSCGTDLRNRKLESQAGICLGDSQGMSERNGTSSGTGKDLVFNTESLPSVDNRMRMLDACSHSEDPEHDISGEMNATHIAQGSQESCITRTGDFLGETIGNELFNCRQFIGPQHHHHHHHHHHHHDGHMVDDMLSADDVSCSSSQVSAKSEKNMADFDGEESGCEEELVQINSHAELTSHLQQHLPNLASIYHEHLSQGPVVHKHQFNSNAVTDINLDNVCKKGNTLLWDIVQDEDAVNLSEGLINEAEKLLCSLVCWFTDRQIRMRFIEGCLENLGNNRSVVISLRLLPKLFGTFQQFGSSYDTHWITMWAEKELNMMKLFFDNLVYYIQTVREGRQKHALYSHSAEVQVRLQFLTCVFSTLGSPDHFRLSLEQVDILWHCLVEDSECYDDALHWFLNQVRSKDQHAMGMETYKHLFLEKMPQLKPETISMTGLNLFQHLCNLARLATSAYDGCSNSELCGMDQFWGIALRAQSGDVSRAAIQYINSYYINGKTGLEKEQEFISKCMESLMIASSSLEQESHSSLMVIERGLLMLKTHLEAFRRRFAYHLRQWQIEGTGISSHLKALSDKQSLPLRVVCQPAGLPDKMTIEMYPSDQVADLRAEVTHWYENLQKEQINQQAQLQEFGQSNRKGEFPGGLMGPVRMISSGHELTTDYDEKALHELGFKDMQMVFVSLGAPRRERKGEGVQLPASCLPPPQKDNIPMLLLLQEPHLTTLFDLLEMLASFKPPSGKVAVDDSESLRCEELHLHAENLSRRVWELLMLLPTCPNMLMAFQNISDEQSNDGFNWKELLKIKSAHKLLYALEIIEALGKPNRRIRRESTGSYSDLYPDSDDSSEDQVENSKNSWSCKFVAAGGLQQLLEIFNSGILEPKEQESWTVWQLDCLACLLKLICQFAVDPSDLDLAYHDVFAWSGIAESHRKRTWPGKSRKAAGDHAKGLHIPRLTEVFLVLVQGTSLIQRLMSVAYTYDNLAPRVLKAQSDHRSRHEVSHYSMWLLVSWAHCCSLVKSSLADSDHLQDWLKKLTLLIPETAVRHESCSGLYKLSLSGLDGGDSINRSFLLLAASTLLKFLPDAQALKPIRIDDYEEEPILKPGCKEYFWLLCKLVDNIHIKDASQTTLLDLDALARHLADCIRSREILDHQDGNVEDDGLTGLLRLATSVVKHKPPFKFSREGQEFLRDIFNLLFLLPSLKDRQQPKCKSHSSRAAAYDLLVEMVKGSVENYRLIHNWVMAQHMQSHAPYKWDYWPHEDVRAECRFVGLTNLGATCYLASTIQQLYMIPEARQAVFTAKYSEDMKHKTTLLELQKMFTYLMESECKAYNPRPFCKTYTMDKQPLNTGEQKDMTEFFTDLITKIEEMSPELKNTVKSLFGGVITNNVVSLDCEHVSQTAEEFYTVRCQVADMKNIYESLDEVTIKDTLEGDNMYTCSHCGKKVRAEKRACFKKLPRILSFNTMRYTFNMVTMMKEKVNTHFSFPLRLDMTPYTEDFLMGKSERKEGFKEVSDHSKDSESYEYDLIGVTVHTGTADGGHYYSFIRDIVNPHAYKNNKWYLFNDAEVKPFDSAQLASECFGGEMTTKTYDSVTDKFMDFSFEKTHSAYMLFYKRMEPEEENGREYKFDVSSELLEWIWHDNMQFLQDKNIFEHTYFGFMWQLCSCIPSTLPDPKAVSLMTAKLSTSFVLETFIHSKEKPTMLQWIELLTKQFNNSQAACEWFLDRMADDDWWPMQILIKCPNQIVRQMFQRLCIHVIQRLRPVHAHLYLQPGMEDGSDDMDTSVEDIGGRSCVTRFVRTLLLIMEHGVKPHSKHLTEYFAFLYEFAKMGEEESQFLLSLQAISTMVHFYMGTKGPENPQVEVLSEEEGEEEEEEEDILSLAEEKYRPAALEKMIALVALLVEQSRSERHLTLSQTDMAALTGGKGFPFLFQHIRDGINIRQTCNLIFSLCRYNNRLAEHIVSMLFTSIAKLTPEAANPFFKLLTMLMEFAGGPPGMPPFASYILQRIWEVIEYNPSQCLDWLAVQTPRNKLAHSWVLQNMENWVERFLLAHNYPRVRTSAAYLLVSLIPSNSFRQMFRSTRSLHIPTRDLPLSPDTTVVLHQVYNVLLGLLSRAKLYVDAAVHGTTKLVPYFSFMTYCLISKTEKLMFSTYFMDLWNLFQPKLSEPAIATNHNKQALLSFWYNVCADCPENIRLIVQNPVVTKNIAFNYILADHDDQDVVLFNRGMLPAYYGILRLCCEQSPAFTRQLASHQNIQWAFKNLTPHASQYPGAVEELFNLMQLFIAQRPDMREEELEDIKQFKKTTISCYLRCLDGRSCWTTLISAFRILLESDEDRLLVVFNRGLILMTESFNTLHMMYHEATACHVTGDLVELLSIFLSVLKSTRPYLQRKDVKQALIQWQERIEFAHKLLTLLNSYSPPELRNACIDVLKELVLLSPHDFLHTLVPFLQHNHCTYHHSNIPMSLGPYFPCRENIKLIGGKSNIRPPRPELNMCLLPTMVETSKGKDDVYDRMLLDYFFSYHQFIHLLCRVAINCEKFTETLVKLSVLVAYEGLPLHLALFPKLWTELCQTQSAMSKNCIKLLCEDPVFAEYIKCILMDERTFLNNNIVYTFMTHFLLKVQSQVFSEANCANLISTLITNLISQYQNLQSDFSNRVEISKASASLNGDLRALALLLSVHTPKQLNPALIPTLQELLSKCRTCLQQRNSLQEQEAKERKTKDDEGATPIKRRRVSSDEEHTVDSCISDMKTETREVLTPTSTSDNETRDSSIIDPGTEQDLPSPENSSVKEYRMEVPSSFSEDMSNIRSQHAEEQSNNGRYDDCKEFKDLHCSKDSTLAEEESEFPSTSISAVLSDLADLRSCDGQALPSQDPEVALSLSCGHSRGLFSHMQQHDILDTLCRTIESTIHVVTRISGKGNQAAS

CN(C)C(=O)c1ccc(CNC(=O)CCl)cc1
inactive: USP34 0.0263 | USP36 0.0235 | USP38 0.231 | USP39 0.0923 | USP4 0.059
